# Experimental data from the supplement of paper PMC8728848.
# This excerpt belongs to a sample that is enriched for the strongest signals.
# B1: PNGase F (Flavobacterium meningosepticum) (protein)
# chain: GIPAPADNTVNIKTFDKVKNAFGDGLSQSAEGTFTFPADVTAVKTIKMFIKNECPNKTCLEWDRYANVYVKNKTTGEWYEIGRFITPYWVGTEKLPRGLEIDVTDFKSLLSGNTELKIYTETWLAKGREYSVDFDIVYGTPDYKYSAVVPVVQYNKSSIDGVPYGKAHTLALKKNIQLPTNTEKAYLRTTISGWGHAKPYDAGSRGCAEWCFRTHTIAINNSNTFQHQLGALGCSANPINNQSPGNWTPDRAGWCPGMAVPTRIDVLNNSLIGSTFSYEYKFQNWTNNGTNGDAFYAISSFVIAKSNTPISAPVVTNLDPHHHHHH
# How the values were obtained:
# Assay in all cases: glycan array binding signal (z-score within array); higher = stronger binding
# Conditions in all cases: glycan notation: IUPAC condensed, linker removed; mutation: D57L
# [1] = target: GlcNAc(b1-2)[GlcNAc(b1-4)]Man(a1-3)[GlcNAc(b1-4)][GlcNAc(b1-2)[GlcNAc(b1-6)]Man(a1-6)]Man(b1-4)GlcNAc(b1-4)GlcNAc
# In short: (§1)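 From the Consortium for Functional Glycomics database, 3228 arrays were curated, keeping only those whose protein sequence was available. Binding is given as a within-array Z-score averaged across arrays sharing a protein sequence and across linkers. Negative Z-scores can be read as non-binding.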
# [2] = target: GlcNAc(b1-3)Gal(b1-4)GlcNAc(b1-2)Man(a1-3)[GlcNAc(b1-3)Gal(b1-4)GlcNAc(b1-2)Man(a1-6)]Man(b1-4)GlcNAc(b1-4)GlcNAc
# In short: as §1
# [3] = target: GlcNAc(b1-3)Gal(b1-4)GlcNAc(b1-3)Gal(b1-4)GlcNAc(b1-3)Gal(b1-4)GlcNAc(b1-3)Gal(b1-4)GlcNAc(b1-2)Man(a1-3)[GlcNAc(b1-3)Gal(b1-4)GlcNAc(b1-3)Gal(b1-4)GlcNAc(b1-3)Gal(b1-4)GlcNAc(b1-3)Gal(b1-4)GlcNAc(b1-2)Man(a1-6)]Man(b1-4)GlcNAc(b1-4)[Fuc(a1-6)]GlcNAc
# In short: as §1
# [4] = target: GlcNAc(b1-3)Gal(b1-4)GlcNAc(b1-3)GalNAc
# In short: as §1
# GlcNAc(b1-3)Man = target: GlcNAc(b1-3)Man
# In short: as §1
# [5] = target: GlcNAc(b1-4)Gal(b1-4)GlcNAc
# In short: as §1
# Kdn(a2-6)Gal(b1-4)GlcNAc = target: Kdn(a2-6)Gal(b1-4)GlcNAc
# In short: as §1
# Man(a1-2)Man(a1-3)Man = target: Man(a1-2)Man(a1-3)Man
# In short: as §1
# Man(a1-3)[Man(a1-6)]Man = target: Man(a1-3)[Man(a1-6)]Man
# In short: as §1
# [6] = target: Man(a1-3)[Man(a1-6)]Man(a1-6)[Man(a1-3)]Man
# In short: as §1
# [7] = target: Man(a1-3)[Man(a1-6)]Man(b1-4)GlcNAc(b1-4)GlcNAc
# In short: as §1
# [8] = target: Neu5Ac(a2-3)Gal(b1-3)GalNAc(b1-4)[Neu5Ac(a2-3)]Gal(b1-4)Glc
# In short: as §1
# [9] = target: Neu5Ac(a2-3)Gal(b1-3)GlcNAc(b1-2)Man
# In short: as §1
# [10] = target: Neu5Ac(a2-3)Gal(b1-3)GlcNAc(b1-2)Man(a1-3)[GlcNAc(b1-4)][Neu5Ac(a2-3)Gal(b1-3)GlcNAc(b1-2)Man(a1-6)]Man(b1-4)GlcNAc(b1-4)GlcNAc
# In short: as §1
# [11] = target: Neu5Ac(a2-3)Gal(b1-3)GlcNAc(b1-6)GalNAc
# In short: as §1
# [12] = target: Neu5Ac(a2-3)Gal(b1-3)GlcNAc6S
# In short: as §1
# [13] = target: Neu5Ac(a2-3)Gal(b1-4)GlcNAc(b1-2)Man
# In short: as §1
# [14] = target: Neu5Ac(a2-3)Gal(b1-4)GlcNAc(b1-3)Gal(b1-4)GlcNAc
# In short: as §1
# [15] = target: Neu5Ac(a2-3)Gal(b1-4)GlcNAc(b1-3)Gal(b1-4)GlcNAc(b1-2)Man(a1-3)[Neu5Ac(a2-3)Gal(b1-4)GlcNAc(b1-3)Gal(b1-4)GlcNAc(b1-2)Man(a1-6)]Man(b1-4)GlcNAc(b1-4)GlcNAc
# In short: as §1
# [16] = target: Neu5Ac(a2-3)Gal(b1-4)GlcNAc(b1-3)Gal(b1-4)GlcNAc(b1-3)Gal(b1-4)GlcNAc(b1-2)Man(a1-3)[Neu5Ac(a2-3)Gal(b1-4)GlcNAc(b1-3)Gal(b1-4)GlcNAc(b1-3)Gal(b1-4)GlcNAc(b1-2)Man(a1-6)]GalNAc
# In short: as §1
# [17] = target: Neu5Ac(a2-3)Gal(b1-4)GlcNAc(b1-6)[Gal(b1-3)]GalNAc
# In short: as §1
# [18] = target: Neu5Ac(a2-3)Gal(b1-4)[Fuc(a1-3)]GlcNAc(b1-6)[Neu5Ac(a2-3)Gal(b1-3)]GalNAc
# In short: as §1
# Neu5Ac(a2-3)GalNAc = target: Neu5Ac(a2-3)GalNAc
# In short: as §1
# [19] = target: Neu5Ac(a2-6)Gal(b1-4)GlcNAc(b1-3)[Neu5Ac(a2-6)Gal(b1-4)GlcNAc(b1-6)]GalNAc
# In short: as §1
# [20] = target: Neu5Ac(a2-6)Gal(b1-4)GlcNAc6S
# In short: as §1
# [21] = target: Neu5Ac(a2-6)GalNAc(b1-4)GlcNAc
# In short: as §1
# [22] = target: Neu5Ac(a2-8)Neu5Ac(a2-3)Gal(b1-3)GalNAc(b1-4)[Neu5Ac(a2-3)]Gal(b1-4)Glc
# In short: as §1
# [23] = target: Neu5Ac9Ac(a2-3)Gal(b1-4)GlcNAc
# In short: as §1
# [24] = target: Neu5Gc(a2-6)Gal(b1-4)GlcNAc
# In short: as §1
# [25] = target: Neu5Gc(a2-8)Neu5Gc(a2-3)Gal(b1-4)GlcNAc(b1-3)Gal(b1-4)GlcNAc
# In short: as §1
binder,measurement,setting,value
B1,glycan array binding signal (z-score),[1],-0.146
same,glycan array binding signal (z-score),[2],0.239
same,glycan array binding signal (z-score),[3],0.677
same,glycan array binding signal (z-score),[4],0.274
same,glycan array binding signal (z-score),GlcNAc(b1-3)Man,2.62
same,glycan array binding signal (z-score),[5],-0.997
same,glycan array binding signal (z-score),Kdn(a2-6)Gal(b1-4)GlcNAc,0.05
same,glycan array binding signal (z-score),Man(a1-2)Man(a1-3)Man,-1.18
same,glycan array binding signal (z-score),Man(a1-3)[Man(a1-6)]Man,0.446
same,glycan array binding signal (z-score),[6],3.32
same,glycan array binding signal (z-score),[7],0.156
same,glycan array binding signal (z-score),[8],0.797
same,glycan array binding signal (z-score),[9],-0.518
same,glycan array binding signal (z-score),[10],0.012
same,glycan array binding signal (z-score),[11],0.237
same,glycan array binding signal (z-score),[12],1.09
same,glycan array binding signal (z-score),[13],3.1
same,glycan array binding signal (z-score),[14],-0.525
same,glycan array binding signal (z-score),[15],0.19
same,glycan array binding signal (z-score),[16],0.914
same,glycan array binding signal (z-score),[17],2.77
same,glycan array binding signal (z-score),[18],0.57
same,glycan array binding signal (z-score),Neu5Ac(a2-3)GalNAc,1.19
same,glycan array binding signal (z-score),[19],-0.712
same,glycan array binding signal (z-score),[20],0.924
same,glycan array binding signal (z-score),[21],-1
same,glycan array binding signal (z-score),[22],-0.06
same,glycan array binding signal (z-score),[23],-1.04
same,glycan array binding signal (z-score),[24],0.069
same,glycan array binding signal (z-score),[25],-0.629
